Reference: PubChem BioAssay (EPA / NIEHS)
More than one record can exist for a structure, and the calls need not agree. Calls of active or inactive are those of the source. How the source made its calls: active means hit-call score of the fitted dose curve at least 0.9, where 1 is the maximum; inactive means score below 0.9.

Columns and labels:
[1] = read-out: Collagen I, COL1A1 (gene 1277); assay: BSK_MyoF_CollagenI: BioMAP Diversity Plus: MyoF Assay for Collagen I Biomarker Activity (AID 2284238); conditions: primary human lung fibroblasts
Method in brief: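 Lung fibroblasts (human primary) dosed, 24 h; Collagen I by ELISA; positive-direction fit vs DMSO control. Parallel SRB total-protein staining (0.1% SRB, 10% TCA fixation, 560 nm) flags overt cytotoxicity.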

[2] = read-out: Collagen III, COL3A1 (gene 1281); assay: BSK_MyoF_CollagenIII: BioMAP Diversity Plus: MyoF Assay for Collagen III Biomarker Activity (AID 2284239); conditions: primary human lung fibroblasts
Method in brief: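 ELISA read-out of collagen III from human lung fibroblasts after 24 h of chemical treatment. The DMSO control served as negative control and baseline, with values fitted in the positive direction.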

[3] = read-out: Interleukin 17F (IL17F), IL17F (gene 112744); assay: BSK_BT_xIL17F: BioMAP Diversity Plus: BT Assay for Interleukin 17F (IL17F) Biomarker Activity (AID 2284243); conditions: primary human B cells with PBMC
Method in brief: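 Compound was added to co-cultures of human B cells and PBMC. After 24 hours, IL-17F released into the medium was measured with LumineX xMAP technology. Responses were then fitted upward relative to DMSO.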

[4] = read-out: Actin alpha 1 (ACTA1), ACTA1 (gene 58); assay: BSK_MyoF_ACTA1: BioMAP Diversity Plus: MyoF Assay for Actin alpha 1 (ACTA1) Biomarker Activity (AID 2284244); conditions: primary human lung fibroblasts
Method in brief: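 alpha-SMA levels read by ELISA against DMSO baseline, 24 h post-dose, in primary human lung fibroblasts. Parallel cultures stained with 0.1% SRB after 10% TCA fixation (560 nm) to flag overt cytotoxicity.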

[5] = read-out: Interleukin 2 (IL2), IL2 (gene 3558); assay: BSK_BT_xIL2: BioMAP Diversity Plus: BT Assay for Interleukin 2 (IL2) Biomarker Activity (AID 2284245); conditions: primary human B cells with PBMC
Method in brief: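 Secreted IL-2 was read by Luminex xMAP from B cells co-cultured with PBMC (human primary) 24 h post-dosing; activity was analysed as gain of signal relative to DMSO vehicle.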

[6] = read-out: Collagen IV, COL4A1 (gene 1282); assay: BSK_MyoF_CollagenIV: BioMAP Diversity Plus: MyoF Assay for Collagen IV Biomarker Activity (AID 2284247); conditions: primary human lung fibroblasts
Method in brief: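 Collagen IV quantified by ELISA in human lung fibroblast cultures 24 h after chemical treatment, with DMSO as baseline. Parallel SRB staining (0.1% SRB after TCA fixation, 560 nm) flags overt cytotoxicity.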

[7] = read-out: Plasminogen activator inhibitor-1 (PAI1), SERPINE1 (gene 5054); assay: BSK_MyoF_PAI1: BioMAP Diversity Plus: MyoF Assay for Plasminogen activator inhibitor-1 (PAI1) Biomarker Activity (AID 2284256); conditions: primary human lung fibroblasts
Method in brief: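 Primary human lung fibroblasts are dosed and incubated 24 h. PAI-1 is then measured by ELISA, while parallel cultures undergo SRB staining for overt cytotoxicity. Increases over DMSO define activity.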

[8] = read-out: Basic fibroblast growth factor (bFGF), FGF2 (gene 2247); assay: BSK_MyoF_bFGF: BioMAP Diversity Plus: MyoF Assay for Basic fibroblast growth factor (bFGF) Biomarker Activity (AID 2284246); conditions: primary human lung fibroblasts
Method in brief: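 bFGF was measured by ELISA in primary human lung fibroblasts 24 h after chemical addition. Signal was analysed as positive-direction change relative to DMSO baseline.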

[9] = read-out: Monokine induced gamma interferon (MIG), CXCL9 (gene 4283); assay: BSK_KF3CT_MIG: BioMAP Diversity Plus: KF3CT Assay for Monokine induced gamma interferon (MIG) Biomarker Activity (AID 2284248); conditions: primary human keratinocytes with fibroblasts
Method in brief: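 KF3CT system: keratinocyte/fibroblast co-culture, 24 h post-dose, MIG by ELISA; activity vs DMSO, positive fitting direction.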

[10] = read-out: Collagen I, COL1A1 (gene 1277); assay: BSK_hDFCGF_CollagenI: BioMAP Diversity Plus: hDFCGF Assay for Collagen I Biomarker Activity (AID 2284250); conditions: primary human foreskin fibroblasts
Method in brief: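 Collagen I quantified by ELISA 24 h after chemical dosing of human dermal fibroblast primary cells, with parallel SRB staining (0.1%, TCA-fixed, 560 nm) for overt cytotoxicity.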

[11] = read-out: Interferon-inducible T-cell alpha chemoattractant (ITAC), CXCL11 (gene 6373); assay: BSK_hDFCGF_ITAC: BioMAP Diversity Plus: hDFCGF Assay for Interferon-inducible T-cell alpha chemoattractant (ITAC) Biomarker Activity (AID 2284251); conditions: primary human foreskin fibroblasts
Method in brief: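 I-TAC levels were read by ELISA on human dermal foreskin fibroblast primary cultures 24 h after dosing, analysed against DMSO in the positive direction. Cytotoxicity was assessed alongside by sulforhodamine B total-protein staining.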

[12] = read-out: Plasminogen activator inhibitor-1 (PAI1), SERPINE1 (gene 5054); assay: BSK_KF3CT_PAI1: BioMAP Diversity Plus: KF3CT Assay for Plasminogen activator inhibitor-1 (PAI1) Biomarker Activity (AID 2284252); conditions: primary human keratinocytes with fibroblasts
Method in brief: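 PAI-1 levels quantified by ELISA after 24 h compound exposure of primary human skin keratinocytes co-cultured with fibroblasts. Activity is the gain relative to DMSO; cytotoxicity tracked in parallel cultures via SRB staining.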

[13] = read-out: Monocyte Chemoattractant Protein-1 (MCP1), CCL2 (gene 6347); assay: BSK_IMphg_MCP1: BioMAP Diversity Plus: IMphg Assay for Monocyte Chemoattractant Protein-1 (MCP1) Biomarker Activity (AID 2284253); conditions: primary human endothelial cells with macrophages
Method in brief: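 ELISA readout of MCP-1 at 24 hours in IMphg co-cultures of venular endothelial cells and macrophages, normalised to DMSO; parallel cultures stained with sulforhodamine B for overt cytotoxicity.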

[14] = read-out: Interleukin-8 (IL8), CXCL8 (gene 3576); assay: BSK_KF3CT_IL8: BioMAP Diversity Plus: KF3CT Assay for Interleukin-8 (IL8) Biomarker Activity (AID 2284254); conditions: primary human keratinocytes with fibroblasts
Method in brief: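 Chemicals were added to co-cultured human keratinocytes and foreskin fibroblasts, incubated 24 h, then IL-8 was quantified by ELISA. Cytotoxicity was tracked by sulforhodamine B total-protein staining in parallel cultures.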

[15] = read-out: CD69, CD69 (gene 969); assay: BSK_IMphg_CD69: BioMAP Diversity Plus: IMphg Assay for CD69 Biomarker Activity (AID 2284257); conditions: primary human endothelial cells with macrophages
Method in brief: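 Readout is ELISA for CD69 in primary human venular endothelial cell/macrophage co-culture, taken at 24 h post-dosing. SRB staining of parallel cultures gauged overt cytotoxicity; signal increase versus DMSO defined activity.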

[16] = read-out: Vascular cell adhesion molecule 1 (VCAM1), VCAM1 (gene 7412); assay: BSK_BF4T_VCAM1: BioMAP Diversity Plus: BF4T Assay for Vascular cell adhesion molecule 1 (VCAM1) Biomarker Activity (AID 2284249); conditions: primary human bronchial epithelial cells with fibroblasts
Method in brief: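 Cell-surface VCAM-1 quantified by ELISA after 24 h chemical exposure of human bronchial epithelial/dermal fibroblast co-cultures, with SRB staining in parallel wells for cytotoxicity; DMSO baseline, positive-direction fitting.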

Measured: AC50

Brc1nc2ccccc2s1
inactive: [1] | [2] | [3] | [4] | [6] | [7]
active: [5] 0.431 µM

Cc1ccc(S(=O)(=O)C(I)I)cc1
active: [1] 8.3 µM | [2] 10.5 µM | [3] 2.77 µM | [4] 7.35 µM | [5] 4.47 µM | [8] 12.5 µM | [6] 7.25 µM | [7] 8.61 µM

O=C=Nc1cccc2c(N=C=O)cccc12
inactive: [1] | [2] | [3] | [4] | [5] | [6] | [7]

C[Si](Cl)(Cl)CCC(F)(F)C(F)(F)C(F)(F)C(F)(F)C(F)(F)C(F)(F)F
active: [11] 1.49 µM
inactive: [1] | [2] | [3] | [4] | [5] | [6] | [9] | [10] | [11] | [12] | [13] | [14] | [7] | [15]

Nc1cc([N+](=O)[O-])cc(Cl)c1O
inactive: [1] | [2] | [3] | [4] | [5] | [6] | [7]

O=S(=O)(OCC(F)(F)F)C(F)(F)C(F)(F)C(F)(F)C(F)(F)F
active: [11] 30 µM
not listed: [8] | [16]
inactive: all other assays above

Cc1cnccn1
inactive: [1] | [2] | [3] | [4] | [5] | [8] | [6] | [7]

O=C(O)C(F)(F)OC(F)(F)C(F)(F)OC(F)(F)C(F)(F)OC(F)(F)F
not listed: [8]
inactive: all other assays above
